Source: PubChem (National Center for Advancing Translational Sciences (NCATS))
TRHR PAM: qHTS for Small Molecule Agonists and Allosteric Enhancers of Human TRH Receptor: Primary Screen for Enhancers; enhancement, % at 2 µM; TRHR cells, fluo-8 calcium fluorescence, EC20 TRH enhancement; Thyrotropin-releasing hormone receptor (Homo sapiens), P34981; 0.66% of 360,000 active; in the data active = enhancement above about 30%; also: 0% is about no effect
Target sequence (P34981 whole entry, looked up): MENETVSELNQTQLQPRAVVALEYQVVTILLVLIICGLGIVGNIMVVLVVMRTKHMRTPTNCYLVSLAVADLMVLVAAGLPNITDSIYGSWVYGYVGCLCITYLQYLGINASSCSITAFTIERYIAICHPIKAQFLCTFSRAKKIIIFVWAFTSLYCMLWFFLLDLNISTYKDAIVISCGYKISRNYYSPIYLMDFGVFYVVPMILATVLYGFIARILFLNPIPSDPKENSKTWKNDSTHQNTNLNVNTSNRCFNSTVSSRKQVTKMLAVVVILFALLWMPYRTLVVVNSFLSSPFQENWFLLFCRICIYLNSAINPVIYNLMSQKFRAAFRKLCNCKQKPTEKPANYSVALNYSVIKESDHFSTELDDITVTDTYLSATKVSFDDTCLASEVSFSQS
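TRHR-expressing cells loaded with fluo-8 calcium dye were read kinetically (ex 480/em 530) during compound addition, then stimulated with an EC20 of TRH (10 nM final). Enhancement of the Gq-mediated intracellular calcium response was scored.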
D1 ag: Allosteric Agonists of the Human D1 Dopamine Receptor: qHTS. HEK293 T-REx D1 cells, calcium flux, agonist mode. 1% of 360,000 active. activation, % at 2 µM. AID 504660, 2011; also: 0% is about no effect
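Tetracycline-induced HEK293 TREx D1 cells, force-coupled to calcium signalling, were dye-loaded with a no-wash calcium kit. Compound was pin-added after a 10 s baseline. Fluorescence was read kinetically at 1 cycle/s for 180 s, with calcium rises flagged as agonism.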
D1 antag: Antagonist of Human D 1 Dopamine Receptor: qHTS; D(1A) dopamine receptor (Homo sapiens), P21728; HEK293 TREx D1 cells, calcium flux, dopamine EC80; active compounds read low; activity change, negative = inhibition, % at 10 µM; 3.2% of 360,000 active; in the data active = activity change below about -30%; also: % is scaled to controls: 0 for no effect and ±100 for the full control effect
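Compound effects on dopamine-evoked calcium signalling were measured in tetracycline-induced HEK293 Trex D1 cells. Dopamine at EC80 followed a 180 s compound pre-read, and fluorescence was tracked kinetically for 180 s more.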
TRHR agonist: qHTS for Small Molecule Agonists and Allosteric Enhancers of Human TRH Receptor: Primary Screen for Agonists | 0.18% of 360,000 active | Thyrotropin-releasing hormone receptor (Homo sapiens), P34981 | TRHR cells, calcium flux fluo-8, FDSS agonist mode | activation, % at 2 µM | AID 493084, 2011; also: 0% is about no effect
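TRHR-expressing cells, plated overnight in medium with 10% serum, were loaded with fluo-8 calcium dye at room temperature. After a 10 s baseline, library compound was pin-added and calcium release was recorded kinetically (ex 480/em 530) as agonist response.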
D1 PAM: Potentiators of Human D1 Dopamine Receptor: qHTS; 0.036% of 360,000 active; AID 504651, 2011; potentiation, % at 10 µM; HEK293 TREx D1 cells, calcium flux, dopamine EC20 potentiation; in the data active = potentiation above about 30%; also: 0% is about no effect
* hit, by the source's call; ! = a repeat was not active. Compounds with a hit are over-represented: about 4.7% of the library has one in this group of screens. Rule as the data show it, unless noted: active = activation above about 30%; inactive = the rest.

SMILES	TRHR PAM	D1 ag	D1 antag	TRHR agonist	D1 PAM
CCOC(=O)C1CCN(C(=O)Cn2nc(C)n3c(cc4sccc43)c2=O)CC1	7.0	0.5	-41.7*	-0.2	-5.8
O=C(CSCc1ccc(F)cc1)N1CCN(c2ccccc2F)CC1	-1.4	1.3	-57.8*	-0.9	-2.1
CCN1CCN(c2ccc(S(=O)(=O)N3CCOCC3)cc2NC(=O)c2cc(Cl)nc3ccccc23)CC1	-5.7	3.6	-32.6*	-0.1	-3.7
CN1CCCC(CN2c3ccccc3Sc3ccccc32)C1 (configuration not stated)	1.6	41.7*	-23.0	6.0	-5.0
CCOC(=O)N1N=C(c2ccc(OC)cc2)CC1(O)C(F)(F)F (configuration not stated)	32.3*	1.5	1.3	-0.2	-6.8
COc1ccccc1C(=O)Nc1ccccc1C(=O)OCc1cc(=O)n2ccsc2n1	-2.2	-1.1	-4.2	1.3	2.4
CCN1C=CC2=C(C#N)C(N)C(C#N)(C#N)C(c3ccccc3C(F)(F)F)C2C1 (configuration not stated)	-1.0	33.7*	12.2	7.0	-6.2
CC1(C)C2CCC1(C)C(NCC(O)COc1ccc(C#N)cc1)C2 (configuration not stated)	-1.0	11.2	10.9	3.2	2.3
OC(CN1CCN(c2ccccn2)CC1)Cn1c2ccc(Cl)cc2c2cc(Cl)ccc21 (configuration not stated)	1.5	0.5	3.4	0.1	-1.4
COc1ccc(CCNC(=O)C2(C)CCC(=O)N2Cc2ccc(F)cc2Cl)cc1OC (configuration not stated)	-1.4	0.3	-32.6*	-0.5	-2.4
O=C(Cc1ccccc1F)Nc1ccc(SC(F)F)cc1	-3.9	7.7	15.2	-0.6	-2.8
CC(=O)NCc1cc(Cl)c2cccnc2c1O	-5.6	0.8	0.1	0.8	-6.5
CCOc1ccc(-n2c(=O)c3c(C)c(C)sc3n(CC(=O)NCCc3ccccc3)c2=O)cc1	2.6	0.0	9.4	-0.4	1.6
Clc1ccccc1CN1CCN(CCCc2ccccc2)CC1	-3.7	3.4	-19.0	-2.8	-8.1
CCOC(=O)c1c(C)oc2ccc(N(C(=O)c3ccncc3)S(=O)(=O)c3ccc(Br)cc3)cc12	-4.7	2.5	-56.7*	-0.5	-4.8
O=C(COC(=O)/C=C/c1ccc(OC(F)F)cc1)NCc1cccs1	-7.8	36.5*	2.6	2.2	-3.4
O=C(CCCc1ccccc1)NC1CCSC1=O (configuration not stated)	-3.0	-0.2	0.8	-0.1	1.5
O=C(O)c1ccc(CSc2nnnn2-c2ccc(F)cc2)cc1	1.3	0.2	-31.1*	0.3	-9.2
O=C(NCc1cccs1)C1CCCN(c2nc3ccccc3o2)C1 (configuration not stated)	-15.9	1.4	-45.9*	1.0	-3.7
C/C(=N\NC(=O)c1c(C)nc2ccccn12)c1ccccc1F	-4.5	6.0	-29.9	0.3	-7.0
Cn1cc([N+](=O)[O-])c(C(=O)Nc2nc(-c3ccc(Cl)cc3)cs2)n1	2.5	28.3	-48.1*	-0.2	2.8
COCCCn1c(=O)c2ccccc2n2c(=S)[nH]nc12	-1.4	4.0	0.1	0.1	-1.2
COc1ccc2c(c1)c(=O)c(C(=O)c1ccc(F)cc1)cn2CC(=O)Nc1ccc2c(c1)OCO2	1.9	5.3	9.7	0.4	2.2
O=C(NCCCCc1ccccc1)c1ccccc1	-3.4	1.2	-19.5	-1.3	-3.5
O=C1CSC(=Nc2cccc(Cl)c2Cl)N1Cc1cccnc1	-7.7	3.7	-34.8*	-0.5	-4.2
SMILES	TRHR PAM	D1 ag	D1 antag	TRHR agonist	D1 PAM
CCN(Cc1ccccc1)C(=O)C(CC(C)C)NS(=O)(=O)c1ccc2c(c1)CCN2C(C)=O (configuration not stated)	-1.2	-0.6	7.0	-1.4	2.6
COc1cc(C2c3c(oc4ccc(F)cc4c3=O)C(=O)N2c2nc(C)c(C)s2)cc(OC)c1OC (configuration not stated)	10.5	52.0*	1.6	-0.3	-8.2
COC(=O)c1ccccc1NC(=O)c1ccc2c(c1)CCN2S(=O)(=O)c1ccc(Cl)cc1	-1.1	1.2	3.2	0.7	-0.6
COc1cccc(CNCc2ccc(OC)c3ccccc23)c1OC	2.1	50.2*	-40.7*	-0.5	-8.8
CC(C)Cn1c(=O)c2ccccc2n2c(CCC(=O)N3CCN(c4ccccc4F)CC3)nnc12	-0.4	3.4	-12.9	1.0	-5.6
O=c1c2cc(NC(=S)NCCCN3CCC(Cc4ccccc4)CC3)ccc2nc2n1CCCCC2	13.4	46.1*	-41.2*	2.6	-9.4
O=C(CSc1nnc(-c2ccccc2)c(-c2ccccc2)n1)NCCc1ccccc1	-1.4	-2.5	10.7	0.4	-1.1
CCOC(=O)/C(=C/C=C1\Sc2cc(C)c(C)cc2N1CC)C(C)=O	21.5	348.5*	-11.8	249.5*	8.8
CC1=C(C(=O)OCC2CCCCC2)C(c2ccc(Cl)cc2)CC(=O)N1 (configuration not stated)	-3.9	3.8	9.0	-0.3	-0.2
Cc1cccc(OCCC(=O)NCC(=O)Nc2c(C)cccc2C)c1	31.1*	-0.2	3.2	-0.5	-5.3
Cc1ccc(NS(=O)(=O)c2ccc3nc(-c4ccccc4)[nH]c3c2)cc1Cl	9.8	18.9	-14.1	-1.5	-3.8
Cc1ccc(C)c(OCc2nnc(N)s2)c1	34.8*	2.2	7.0	-0.1	-6.9
CCCN(CCC)C(=O)c1c2c(nc3ccccc13)C(=O)N(C1CCCCC1)C2	-3.1	-0.7	-2.9	-0.6	-4.2
O=C(CSc1nnc(CNc2ccc(F)cc2)o1)OC1CCCCC1	-3.4	1.8	-30.8*	0.3	0.3
COc1ccc(CCn2c(C)nc3c(c(=O)c4ccccc4n3C)c2=O)cc1	1.5	3.3	7.4	-0.6	1.9
COc1ccc(OCCOc2ccc(N(C)S(=O)(=O)c3ccccc3)cc2)cc1	5.8	42.4*	-27.2	3.5	-2.1
O=C(NCc1ccccc1Cl)c1ccc2c(c1)nnn2C1CCCC1	2.0	6.6	-34.1*	0.2	-4.3
O=C(NNC(=O)c1ccccc1[N+](=O)[O-])Nc1ccc(Cl)cc1	1.4	0.7	-4.0	0.3	-1.6
CC(C)(C)c1ccc(C(=O)N2CCN(S(=O)(=O)c3ccc(Br)s3)CC2)cc1	-2.3	6.2	-31.6*	0.4	-11.4
O=C(Nc1ccc(C(=O)NCCCN2CCN(c3ccc(F)cc3)CC2)cc1)C1=CSCCO1	-2.7	62.5*	-78.5*	10.0	-16.9
CCOC(=O)c1c(-c2ccccc2)oc2ccc(OCC(O)CNCCN(C)C)cc12 (configuration not stated)	12.5	45.0*	-48.4*	-0.4	-7.7
Cc1cccc(C)c1NC(=S)NCCc1ccc(O)c(O)c1	-0.1	4.6	-47.6*	0.5	-14.8
